Experimental data reported in paper PMC7862700, “An all-to-all approach to the identification of sequence-specific readers for epigenetic DNA modifications on cytosine”.

What was measured:
Assay in all cases: DAPPL (digital affinity profiling via proximity ligation, sequencing); 10 mM Tris-HCl pH 7.5, 50 mM NaCl, 1 mM DTT, 4% glycerol, room temperature, 30 min; GST-TFs on glutathione beads, 16-mer random dsDNA library, 0.1% formaldehyde crosslink after washing; high values mean tight binding
FEV = target: T1, FEV (Homo sapiens, UniProt Q99581 1-238); conditions: protein: recombinant; tags: N-terminal GST; dsDNA, one strand shown
T1 sequence: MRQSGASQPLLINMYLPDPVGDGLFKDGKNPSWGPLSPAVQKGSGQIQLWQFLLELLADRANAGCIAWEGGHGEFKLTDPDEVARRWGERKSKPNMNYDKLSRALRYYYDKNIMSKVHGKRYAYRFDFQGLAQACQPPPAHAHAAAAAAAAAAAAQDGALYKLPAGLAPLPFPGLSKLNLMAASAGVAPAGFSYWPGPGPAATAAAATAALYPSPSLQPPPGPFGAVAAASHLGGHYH
Procedure, shortened: (§1)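 Beads coated with glutathione captured GST-fused human transcription factors that had been expressed in yeast, and the factors were then given DNA barcodes and pooled with a tag-only sample. The pools were incubated with 200 nmole of a random double-stranded 16-mer DNA library in Tris/NaCl/DTT/glycerol buffer for 30 min at room temperature, washed, crosslinked with 0.1% formaldehyde and proximity-ligated with BsaI/T4 ligase at 37 °C for 1 h. PCR amplification and Illumina NextSeq500 sequencing came last. Binding signal is each hexamer's read frequency for a factor divided by its frequency for the tag-only sample.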

ETV5 = ETV5 (Homo sapiens, UniProt P41161 1-510); conditions: protein: recombinant; tags: N-terminal GST; dsDNA, one strand shown
Procedure, shortened: as §1

HSF1 = HSF1 (Homo sapiens, UniProt Q00613 1-529); conditions: protein: recombinant; tags: N-terminal GST; chain copies: 3; dsDNA, one strand shown
Procedure, shortened: as §1

SPIC = target: T2, SPIC (Homo sapiens, UniProt Q8N5J4 1-248); conditions: protein: recombinant; tags: N-terminal GST; dsDNA, one strand shown
T2 sequence: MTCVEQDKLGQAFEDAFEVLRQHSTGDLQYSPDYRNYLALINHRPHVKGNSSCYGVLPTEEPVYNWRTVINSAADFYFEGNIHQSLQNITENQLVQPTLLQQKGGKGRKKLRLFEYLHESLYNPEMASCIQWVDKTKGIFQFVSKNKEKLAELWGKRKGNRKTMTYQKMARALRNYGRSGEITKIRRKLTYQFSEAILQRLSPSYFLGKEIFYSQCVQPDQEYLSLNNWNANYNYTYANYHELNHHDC
Procedure, shortened: as §1

ELF4 = ELF4 (Homo sapiens, UniProt Q99607 1-663); conditions: protein: recombinant; tags: N-terminal GST; dsDNA, one strand shown
Procedure, shortened: as §1

ELK4 = target: T3, ELK4 (Homo sapiens, UniProt P28324-2 1-405); conditions: protein: recombinant; tags: N-terminal GST; dsDNA, one strand shown
T3 sequence: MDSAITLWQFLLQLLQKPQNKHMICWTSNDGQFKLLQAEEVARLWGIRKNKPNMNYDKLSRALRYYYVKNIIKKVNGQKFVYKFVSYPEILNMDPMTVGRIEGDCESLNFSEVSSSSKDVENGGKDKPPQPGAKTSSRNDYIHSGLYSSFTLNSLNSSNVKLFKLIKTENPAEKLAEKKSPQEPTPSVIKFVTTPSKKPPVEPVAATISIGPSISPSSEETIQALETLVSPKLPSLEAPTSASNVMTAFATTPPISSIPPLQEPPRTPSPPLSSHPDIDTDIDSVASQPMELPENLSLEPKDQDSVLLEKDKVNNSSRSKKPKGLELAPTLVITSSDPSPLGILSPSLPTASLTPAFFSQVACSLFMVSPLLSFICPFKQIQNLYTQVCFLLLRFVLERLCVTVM
Procedure, shortened: as §1

ETV2 = target: T4, ETV2 (Homo sapiens, UniProt O00321 1-342); conditions: protein: recombinant; tags: N-terminal GST; dsDNA, one strand shown
T4 sequence: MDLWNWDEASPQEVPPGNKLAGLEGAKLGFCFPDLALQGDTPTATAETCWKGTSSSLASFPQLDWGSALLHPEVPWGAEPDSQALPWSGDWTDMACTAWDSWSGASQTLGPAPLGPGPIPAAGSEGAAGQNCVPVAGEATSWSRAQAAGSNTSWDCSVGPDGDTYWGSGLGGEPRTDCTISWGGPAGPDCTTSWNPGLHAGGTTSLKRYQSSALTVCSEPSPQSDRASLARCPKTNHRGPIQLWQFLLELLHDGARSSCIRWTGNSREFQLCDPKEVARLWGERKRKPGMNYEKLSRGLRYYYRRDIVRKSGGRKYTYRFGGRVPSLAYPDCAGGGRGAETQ
Procedure, shortened: as §1

ELF3 = target: T5, ELF3 (Homo sapiens, UniProt P78545 1-371); conditions: protein: recombinant; tags: N-terminal GST; dsDNA, one strand shown
T5 sequence: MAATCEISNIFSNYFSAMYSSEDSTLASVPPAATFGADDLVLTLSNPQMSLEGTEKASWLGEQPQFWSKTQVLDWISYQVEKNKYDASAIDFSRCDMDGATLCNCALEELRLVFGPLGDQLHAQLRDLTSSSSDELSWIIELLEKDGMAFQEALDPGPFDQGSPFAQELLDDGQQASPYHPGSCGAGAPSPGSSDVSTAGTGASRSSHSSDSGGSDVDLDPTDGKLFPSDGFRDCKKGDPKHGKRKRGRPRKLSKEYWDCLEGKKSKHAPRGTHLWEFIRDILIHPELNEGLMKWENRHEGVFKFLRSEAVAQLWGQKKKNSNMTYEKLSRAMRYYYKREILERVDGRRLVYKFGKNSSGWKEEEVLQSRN
Procedure, shortened: as §1

CRX = CRX (Homo sapiens, UniProt O43186 1-299); conditions: protein: recombinant; tags: N-terminal GST; dsDNA, one strand shown
Procedure, shortened: as §1

ETV1 = ETV1 (Homo sapiens, UniProt P50549 1-477); conditions: protein: recombinant; tags: N-terminal GST; dsDNA, one strand shown
Procedure, shortened: as §1

ERF = target: T6, ERF (Homo sapiens, UniProt P50548 1-548); conditions: protein: recombinant; tags: N-terminal GST; dsDNA, one strand shown
T6 sequence: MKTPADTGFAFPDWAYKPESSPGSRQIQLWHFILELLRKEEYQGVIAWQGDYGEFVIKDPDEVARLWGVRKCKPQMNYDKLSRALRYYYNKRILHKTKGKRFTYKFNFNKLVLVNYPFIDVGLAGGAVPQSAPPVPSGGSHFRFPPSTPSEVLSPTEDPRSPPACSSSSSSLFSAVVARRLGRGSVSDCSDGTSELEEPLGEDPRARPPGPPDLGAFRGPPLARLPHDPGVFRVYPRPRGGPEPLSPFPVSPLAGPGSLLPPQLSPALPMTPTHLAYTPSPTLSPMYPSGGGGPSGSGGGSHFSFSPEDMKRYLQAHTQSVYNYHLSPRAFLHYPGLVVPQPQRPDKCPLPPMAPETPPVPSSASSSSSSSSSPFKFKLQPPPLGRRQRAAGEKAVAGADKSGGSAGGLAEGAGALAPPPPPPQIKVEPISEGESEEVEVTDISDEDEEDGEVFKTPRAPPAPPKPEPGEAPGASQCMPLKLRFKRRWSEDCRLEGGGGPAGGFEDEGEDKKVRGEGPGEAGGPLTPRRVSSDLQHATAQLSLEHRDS
Procedure, shortened: as §1

ETV3L = target: T7, ETV3L (Homo sapiens, UniProt Q6ZN32 1-361); conditions: protein: recombinant; tags: N-terminal GST; dsDNA, one strand shown
T7 sequence: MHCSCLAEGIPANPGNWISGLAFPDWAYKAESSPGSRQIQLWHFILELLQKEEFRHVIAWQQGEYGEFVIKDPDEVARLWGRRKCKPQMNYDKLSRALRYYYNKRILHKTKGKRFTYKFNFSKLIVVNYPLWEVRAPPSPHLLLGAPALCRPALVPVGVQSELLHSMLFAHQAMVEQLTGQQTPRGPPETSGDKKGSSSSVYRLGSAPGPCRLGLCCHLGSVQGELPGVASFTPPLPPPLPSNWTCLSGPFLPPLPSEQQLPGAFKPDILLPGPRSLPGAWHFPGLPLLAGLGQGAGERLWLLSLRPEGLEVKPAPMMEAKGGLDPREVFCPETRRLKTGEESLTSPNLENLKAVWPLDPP
Procedure, shortened: as §1

ETS2 = target: T8, ETS2 (Homo sapiens, UniProt P15036 1-469); conditions: protein: recombinant; tags: N-terminal GST; dsDNA, one strand shown
T8 sequence: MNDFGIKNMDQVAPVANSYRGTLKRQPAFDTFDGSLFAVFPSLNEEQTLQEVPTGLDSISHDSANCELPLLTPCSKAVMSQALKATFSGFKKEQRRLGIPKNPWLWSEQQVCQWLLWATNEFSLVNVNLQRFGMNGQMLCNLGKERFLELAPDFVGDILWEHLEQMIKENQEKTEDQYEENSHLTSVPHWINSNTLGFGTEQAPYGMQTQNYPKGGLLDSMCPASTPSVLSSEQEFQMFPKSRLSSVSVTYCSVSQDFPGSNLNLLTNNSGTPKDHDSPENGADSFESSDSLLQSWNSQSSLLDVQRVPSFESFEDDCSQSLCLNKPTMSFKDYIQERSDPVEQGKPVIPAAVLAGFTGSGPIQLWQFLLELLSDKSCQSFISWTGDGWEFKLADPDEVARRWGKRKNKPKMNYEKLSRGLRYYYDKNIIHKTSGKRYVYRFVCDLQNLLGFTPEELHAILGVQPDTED
Procedure, shortened: as §1

SPDEF = target: T9, SPDEF (Homo sapiens, UniProt O95238 1-335); conditions: protein: recombinant; tags: N-terminal GST; dsDNA, one strand shown
T9 sequence: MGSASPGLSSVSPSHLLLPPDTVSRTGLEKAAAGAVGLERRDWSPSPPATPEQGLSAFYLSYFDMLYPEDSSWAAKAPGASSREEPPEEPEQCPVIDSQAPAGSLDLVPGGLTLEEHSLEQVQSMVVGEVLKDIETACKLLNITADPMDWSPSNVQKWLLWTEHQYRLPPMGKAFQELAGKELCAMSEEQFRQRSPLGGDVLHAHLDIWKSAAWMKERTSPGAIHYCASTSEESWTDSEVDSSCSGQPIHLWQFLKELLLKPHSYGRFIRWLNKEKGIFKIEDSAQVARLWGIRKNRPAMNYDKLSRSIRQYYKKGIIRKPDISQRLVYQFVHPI
Procedure, shortened: as §1

ETV7 = target: T10, ETV7 (Homo sapiens, UniProt Q9Y603 1-341); conditions: protein: recombinant; tags: N-terminal GST; dsDNA, one strand shown
T10 sequence: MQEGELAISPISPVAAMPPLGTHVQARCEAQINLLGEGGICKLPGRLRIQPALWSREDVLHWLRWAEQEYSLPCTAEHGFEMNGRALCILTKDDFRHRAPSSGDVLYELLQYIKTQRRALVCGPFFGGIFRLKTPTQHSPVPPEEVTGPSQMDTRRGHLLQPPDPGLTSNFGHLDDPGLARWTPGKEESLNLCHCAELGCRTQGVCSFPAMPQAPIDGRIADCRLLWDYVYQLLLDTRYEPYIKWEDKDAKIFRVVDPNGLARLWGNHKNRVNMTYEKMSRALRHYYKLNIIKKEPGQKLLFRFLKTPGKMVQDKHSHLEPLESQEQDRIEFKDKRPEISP
Procedure, shortened: as §1

ELF5 = target: T11, ELF5 (Homo sapiens, UniProt Q9UKW6-2 1-255); conditions: protein: recombinant; tags: N-terminal GST; dsDNA, one strand shown
T11 sequence: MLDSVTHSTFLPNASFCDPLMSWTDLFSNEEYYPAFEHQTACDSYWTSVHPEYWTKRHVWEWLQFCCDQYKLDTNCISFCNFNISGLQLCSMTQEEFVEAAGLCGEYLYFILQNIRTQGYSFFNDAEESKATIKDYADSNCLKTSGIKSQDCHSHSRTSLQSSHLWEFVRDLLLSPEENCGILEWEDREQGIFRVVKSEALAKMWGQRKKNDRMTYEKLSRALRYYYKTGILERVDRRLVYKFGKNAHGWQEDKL
Procedure, shortened: as §1

ETV3 = target: T12, ETV3 (Homo sapiens, UniProt P41162-2 1-143); conditions: protein: recombinant; tags: N-terminal GST; dsDNA, one strand shown
T12 sequence: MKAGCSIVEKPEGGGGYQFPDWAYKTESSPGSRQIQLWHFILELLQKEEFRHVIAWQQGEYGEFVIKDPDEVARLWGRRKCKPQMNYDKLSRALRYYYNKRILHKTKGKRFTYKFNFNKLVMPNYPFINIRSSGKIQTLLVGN
Procedure, shortened: as §1

ETV6 = ETV6 (Homo sapiens, UniProt P41212 1-452); conditions: protein: recombinant; tags: N-terminal GST; dsDNA, one strand shown
Procedure, shortened: as §1

Sequence of ETV1 (P50549 whole entry): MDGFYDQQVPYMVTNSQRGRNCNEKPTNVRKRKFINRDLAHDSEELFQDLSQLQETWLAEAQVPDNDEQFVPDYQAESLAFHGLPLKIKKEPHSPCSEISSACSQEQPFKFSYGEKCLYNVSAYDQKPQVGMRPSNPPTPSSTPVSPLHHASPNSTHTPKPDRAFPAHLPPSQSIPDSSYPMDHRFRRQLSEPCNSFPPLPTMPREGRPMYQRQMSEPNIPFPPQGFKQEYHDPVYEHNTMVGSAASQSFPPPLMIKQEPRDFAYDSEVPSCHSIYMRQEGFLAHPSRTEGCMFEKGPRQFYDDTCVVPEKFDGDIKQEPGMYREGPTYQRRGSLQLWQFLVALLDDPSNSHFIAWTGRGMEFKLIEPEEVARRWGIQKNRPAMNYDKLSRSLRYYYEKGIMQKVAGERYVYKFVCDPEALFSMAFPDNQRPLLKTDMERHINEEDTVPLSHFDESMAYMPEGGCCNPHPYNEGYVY
Sequence of CRX (O43186 whole entry): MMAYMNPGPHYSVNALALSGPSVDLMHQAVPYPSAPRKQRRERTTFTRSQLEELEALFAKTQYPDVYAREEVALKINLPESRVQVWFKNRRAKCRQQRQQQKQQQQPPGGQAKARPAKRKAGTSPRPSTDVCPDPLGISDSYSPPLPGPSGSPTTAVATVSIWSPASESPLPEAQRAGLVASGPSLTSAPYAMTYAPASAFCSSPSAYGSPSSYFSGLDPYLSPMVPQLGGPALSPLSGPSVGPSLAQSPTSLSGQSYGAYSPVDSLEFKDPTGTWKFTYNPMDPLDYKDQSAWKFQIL
Sequence of ELF4 (Q99607 whole entry): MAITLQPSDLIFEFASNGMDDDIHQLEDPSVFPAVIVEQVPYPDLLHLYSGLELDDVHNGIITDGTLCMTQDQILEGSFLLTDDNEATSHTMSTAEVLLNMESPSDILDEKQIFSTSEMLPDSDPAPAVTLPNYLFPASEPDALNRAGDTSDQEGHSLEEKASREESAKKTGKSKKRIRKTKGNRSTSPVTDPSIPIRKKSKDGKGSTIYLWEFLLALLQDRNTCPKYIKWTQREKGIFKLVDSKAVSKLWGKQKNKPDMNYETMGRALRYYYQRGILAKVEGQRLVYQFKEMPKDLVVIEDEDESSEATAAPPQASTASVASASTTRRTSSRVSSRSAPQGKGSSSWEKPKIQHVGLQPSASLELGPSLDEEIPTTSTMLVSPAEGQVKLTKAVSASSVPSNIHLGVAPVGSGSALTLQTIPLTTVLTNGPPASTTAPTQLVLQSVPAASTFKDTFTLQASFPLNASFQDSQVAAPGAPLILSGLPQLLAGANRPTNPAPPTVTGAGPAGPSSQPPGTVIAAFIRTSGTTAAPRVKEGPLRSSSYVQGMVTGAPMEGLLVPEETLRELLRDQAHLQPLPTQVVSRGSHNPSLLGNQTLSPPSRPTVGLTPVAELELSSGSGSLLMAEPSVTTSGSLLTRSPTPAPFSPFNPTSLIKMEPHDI
Sequence of ETV5 (P41161 whole entry): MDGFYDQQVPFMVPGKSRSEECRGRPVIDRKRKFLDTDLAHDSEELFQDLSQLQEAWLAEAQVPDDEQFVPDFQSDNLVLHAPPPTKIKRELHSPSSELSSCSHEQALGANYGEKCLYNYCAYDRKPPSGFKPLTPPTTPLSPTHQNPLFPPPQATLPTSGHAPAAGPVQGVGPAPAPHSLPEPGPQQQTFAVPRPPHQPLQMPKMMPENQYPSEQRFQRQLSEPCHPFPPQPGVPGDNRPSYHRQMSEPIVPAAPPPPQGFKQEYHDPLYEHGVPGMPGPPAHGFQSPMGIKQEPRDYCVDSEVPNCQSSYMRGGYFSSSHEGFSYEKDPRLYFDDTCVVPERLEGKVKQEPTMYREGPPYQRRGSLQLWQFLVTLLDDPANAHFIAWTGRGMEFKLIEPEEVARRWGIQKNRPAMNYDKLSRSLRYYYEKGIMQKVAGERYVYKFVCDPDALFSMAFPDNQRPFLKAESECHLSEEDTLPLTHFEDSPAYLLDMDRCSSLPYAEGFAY
Sequence of HSF1 (Q00613 whole entry): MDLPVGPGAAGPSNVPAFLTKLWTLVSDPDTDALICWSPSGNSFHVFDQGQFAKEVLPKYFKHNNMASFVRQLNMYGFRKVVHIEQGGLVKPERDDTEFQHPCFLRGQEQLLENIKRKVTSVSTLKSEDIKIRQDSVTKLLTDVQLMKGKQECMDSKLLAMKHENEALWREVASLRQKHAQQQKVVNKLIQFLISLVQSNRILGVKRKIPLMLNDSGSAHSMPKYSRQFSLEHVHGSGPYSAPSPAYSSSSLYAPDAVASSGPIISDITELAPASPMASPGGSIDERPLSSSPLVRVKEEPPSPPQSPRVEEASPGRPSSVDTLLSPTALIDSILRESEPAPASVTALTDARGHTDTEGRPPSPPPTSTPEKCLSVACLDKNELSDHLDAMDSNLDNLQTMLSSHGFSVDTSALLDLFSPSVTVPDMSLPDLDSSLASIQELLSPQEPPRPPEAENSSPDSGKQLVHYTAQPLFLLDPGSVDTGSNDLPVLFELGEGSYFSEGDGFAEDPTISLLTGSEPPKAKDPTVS
Sequence of ETV6 (P41212 whole entry): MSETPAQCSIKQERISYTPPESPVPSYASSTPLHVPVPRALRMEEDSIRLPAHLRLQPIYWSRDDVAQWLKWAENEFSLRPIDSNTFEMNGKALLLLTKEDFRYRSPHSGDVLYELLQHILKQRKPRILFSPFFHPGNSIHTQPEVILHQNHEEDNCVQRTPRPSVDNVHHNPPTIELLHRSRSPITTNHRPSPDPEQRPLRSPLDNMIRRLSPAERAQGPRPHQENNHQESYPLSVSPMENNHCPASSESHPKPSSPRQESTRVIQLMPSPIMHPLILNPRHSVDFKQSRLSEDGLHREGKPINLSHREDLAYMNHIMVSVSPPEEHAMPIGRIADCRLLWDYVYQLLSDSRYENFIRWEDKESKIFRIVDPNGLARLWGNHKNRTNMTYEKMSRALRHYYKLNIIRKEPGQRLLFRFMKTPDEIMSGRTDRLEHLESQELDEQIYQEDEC

In the case of CATTCG, the binding signal (FEV) was 1.17 fold enrichment (6-mer frequency, TF over GST control), the binding signal (ETV5) was 1.09 fold enrichment (6-mer frequency, TF over GST control) and the binding signal (HSF1) was 1.64 fold enrichment (6-mer frequency, TF over GST control). For the same sequence, the binding signal (SPIC) was 1.3 fold enrichment (6-mer frequency, TF over GST control), the binding signal (ELF4) was 1.18 fold enrichment (6-mer frequency, TF over GST control) and the binding signal (ELK4) was 1.05 fold enrichment (6-mer frequency, TF over GST control). For the same sequence, the binding signal (ETV2) was 1.22 fold enrichment (6-mer frequency, TF over GST control), the binding signal (ELF3) was 1.25 fold enrichment (6-mer frequency, TF over GST control) and the binding signal (CRX) was 1.14 fold enrichment (6-mer frequency, TF over GST control). The binding signal (ETV1) was 1.16 fold enrichment (6-mer frequency, TF over GST control), the binding signal (ERF) was 1.21 fold enrichment (6-mer frequency, TF over GST control) and the binding signal (ETV3L) was 1.17 fold enrichment (6-mer frequency, TF over GST control). For the same sequence, the binding signal (ETS2) was 1.17 fold enrichment (6-mer frequency, TF over GST control), the binding signal (SPDEF) was 1.15 fold enrichment (6-mer frequency, TF over GST control) and the binding signal (ETV7) was 1.18 fold enrichment (6-mer frequency, TF over GST control). For the same sequence, the binding signal (ELF5) was 1.13 fold enrichment (6-mer frequency, TF over GST control), the binding signal (ETV3) was 1.27 fold enrichment (6-mer frequency, TF over GST control) and the binding signal (ETV6) was 1.27 fold enrichment (6-mer frequency, TF over GST control).
